Bioassay records: PubChem BioAssay, National Center for Advancing Translational Sciences (NCATS)
The list is not random: actives were taken first. Their share in the collection is about 4.7%.
TRHR ag: activates the human TRH receptor | P34981 | TRHR cells, calcium flux fluo-8, FDSS agonist mode | activation, % at 2 µM | 360,000 tested, 0.18% active | AID 493084
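Fluo-8-loaded TRHR cells; 10 s baseline, compound added, kinetic Ca2+ fluorescence read 1/s, agonist mode.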
D1 agonist: activates the human D1 dopamine receptor. P21728. HEK293 T-REx D1 cells, calcium flux, agonist mode. activation, % at 2 µM. 360,000 tested, 1% active
Target sequence (P21728 whole entry, looked up): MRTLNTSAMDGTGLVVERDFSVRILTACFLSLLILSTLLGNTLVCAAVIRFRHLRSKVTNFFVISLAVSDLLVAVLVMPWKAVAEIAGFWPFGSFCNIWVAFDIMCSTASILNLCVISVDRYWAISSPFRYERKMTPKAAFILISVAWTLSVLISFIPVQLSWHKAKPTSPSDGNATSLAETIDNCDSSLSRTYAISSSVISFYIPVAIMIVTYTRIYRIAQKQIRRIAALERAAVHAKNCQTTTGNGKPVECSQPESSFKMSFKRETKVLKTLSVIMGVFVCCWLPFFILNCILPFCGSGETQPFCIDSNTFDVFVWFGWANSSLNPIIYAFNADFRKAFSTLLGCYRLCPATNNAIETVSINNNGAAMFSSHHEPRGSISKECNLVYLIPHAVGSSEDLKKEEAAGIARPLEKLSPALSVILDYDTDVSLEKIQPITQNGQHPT
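Tetracycline-induced HEK293 TREx D1 cells, force-coupled to calcium signalling, were dye-loaded with a no-wash calcium kit. Compound was pin-added after a 10 s baseline. Fluorescence was read kinetically at 1 cycle/s for 180 s, with calcium rises flagged as agonism.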
D1 antag: blocks dopamine activation of the human D1 receptor. P21728. HEK293 TREx D1 cells, calcium flux, dopamine EC80; stronger effect = lower value. 360,000 tested, 3.2% active. activity change, negative = inhibition, % at 10 µM; in the data active means activity change below about -30%
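Calcium flux readout: force-coupled, inducible Hek293 Trex D1 line, cells induced overnight at 30 C with tetracycline, dye-loaded 30–90 min at RT. Antagonism scored against EC80 dopamine challenge given 180 s after compound.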
D1 potentiator: human D1 dopamine receptor positive modulation | P21728 | 360,000 tested, 0.036% active | HEK293 TREx D1 cells, calcium flux, dopamine EC20 potentiation | potentiation, % at 10 µM; in the data active means potentiation above about 30%
TRHR enhancer: TRH receptor (human) allosteric enhancement. P34981. enhancement, % at 2 µM. 360,000 tested, 0.66% active. TRHR cells, fluo-8 calcium fluorescence, EC20 TRH enhancement; in the data active means enhancement above about 30%
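Enhancer read-out: after compound pinning and an initial kinetic agonist-mode read, an EC20 of TRH (10 nM final) was injected and fluo-8 calcium signal (Ex 480/Em 530) followed at 1 s/cycle for 100 cycles in TRHR-expressing cells.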
Of the large screens only hits and unclear results are named; the others gave an inactive call; ! = a repeat was not active. Unless noted, no stated cut-off is given here; in the data, active means activation above about 30%; inactive means the rest.

COc1ccc(C(=O)NCc2nnc(SCC(=O)NCc3ccco3)o2)cc1OC	D1 antag -41
CCc1ccccc1NC(=O)CN(c1ccccc1OC)S(=O)(=O)c1ccc(C)cc1	none
Cc1cccc(OCC(=O)Nc2ccc3c4c(cccc24)CC3)c1C	D1 antag -46.7
CCN(CC1CCCO1)C(=O)c1cc(COc2cc(C)c(Cl)c(C)c2)on1 (stereo not given)	none
CCC1=C(c2ccc(C)cc2)S(=O)(=O)N=C1N1CCC(C(=O)NCc2ccc(C)cc2)CC1	D1 antag -38.7
Cc1cc(C)c(C(=O)N(C)C2CCCN(Cc3ccccc3F)C2)o1 (stereo not given)	none
Cc1cc(C(=O)OCC(=O)N2CC(C)OC(C)C2)c(C)n1-c1ccccc1 (stereo not given)	D1 antag -64.8 (no result: D1 potentiator)
O=C1C2C3C=CC(CC3)C2C(=O)N1c1cccc(Br)c1 (stereo not given)	D1 antag -37
Cc1ccc2nc(CN3CCN(C(=O)Nc4cccc(C)c4C)CC3)oc2c1	none
Cc1cc2ccccc2n1CCNCc1c(C(=O)N2CCOCC2)nc2ccccn12	none
CC1(c2ccc([N+](=O)[O-])cc2)NC(=O)N(CC(=O)c2ccc3c(c2)OCO3)C1=O (stereo not given)	D1 agonist 34
COc1cccc(NC(=O)CN2C(=O)NC3(CCCc4ccccc43)C2=O)c1 (stereo not given)	none
Cc1cc(C)cc(NC(=O)c2cnn(-c3ccc(C)c(C)c3)c2C2CCNCC2)c1	none
Cc1ccc(SC(C)C(=O)N2CCCC2)cc1 (stereo not given)	D1 antag -35
CCCCn1cc(S(=O)(=O)c2ccc(CC)cc2)c(=O)c2cc(F)c(N3CCCC(C)C3)cc21 (stereo not given)	TRHR enhancer 39
COc1cccc(Nc2nc3ccccc3nc2NS(=O)(=O)c2cccs2)c1	D1 antag -32
Cc1cc(CN2CCN(c3ccccc3F)CC2)cs1	D1 antag -58
Cc1ccsc1CN(C)C(=O)CN1C(=O)NC(c2ccccc2)(c2ccccc2)C1=O	none
Nc1ccc(Oc2ccc(F)cc2)nc1	TRHR enhancer 34
CC1N(C(=O)N(C)C)CCN1S(=O)(=O)c1ccccc1 (stereo not given)	TRHR enhancer 36
NCCOc1ccccc1Cc1ccccc1	D1 agonist 62, D1 antag -55
CC1CCCC(NC(=O)COC(=O)COc2ccc(Cl)cc2)C1C (stereo not given)	none
CCNC(=S)N(CCO)Cc1cc2cc3c(cc2[nH]c1=O)OCO3	TRHR enhancer 34
Cc1[nH]c2ccccc2c1/C=N/Nc1ccccn1	none
Cc1ccc([N+](=O)[O-])cc1N	none
O=[S+]([O-])(c1ccc2c(c1)OCCO2)N1CCN([S+](=O)([O-])c2ccccc2Br)CC1	none
COc1ccc(Cn2c(-c3ccccc3)nc3c(c(=O)c4ccccc4n3C)c2=O)cc1	D1 potentiator 40.4
COc1ccc(OC)c(/C=C2\NC(=O)NC2=O)c1	none
Oc1ccc(/C=N/Nc2nc(N3CCCCCC3)nc(N3CCCCCC3)n2)c(O)c1	D1 antag -41
O=S(=O)(Nc1ccccc1)c1ccc(Oc2ncc(C(F)(F)F)cc2Cl)cc1	D1 agonist 32
N#CC1=C(N)Oc2ccc3ccc(O)cc3c2C1c1cccnc1 (stereo not given)	D1 antag -76
CCOC(=O)C1CCN(C(=O)c2ccc3c(c2)N=C(CC)c2cc(C)ccc2S3)CC1	none
COc1ccc(OCCNC2CCCC2)cc1	none
O=C(Nc1ccc(N2CCCC2)c(Cl)c1)c1cccs1	D1 antag -31.7
C#CCOc1ccc(-c2nnc(Nc3cccc(C)c3)c3ccccc23)cc1	D1 antag -45
CN(C(=O)COC(=O)COc1ccc2c(c1)CCC2)c1c(N)n(Cc2ccccc2)c(=O)[nH]c1=O	D1 antag -31
COCCNC(=O)C1CCN(C(=O)c2cc3sccc3n2Cc2ccc(Cl)cc2)CC1	none
CCc1nnc(N/N=C\c2ccc(OC(C)=O)c(OC)c2)n1N	none
CCOC(=O)/C(C#N)=C/c1ccc(-c2ccc(Br)cc2)o1	TRHR enhancer 37
CCCc1nn2c(=O)cc(COc3ccc(/C=C(\C#N)C(=O)Nc4ccccc4)cc3)nc2s1	none
CCOC(=O)C1CSC(CC(=O)Nc2ccc(Cl)c(Cl)c2)C(=O)N1 (stereo not given)	D1 antag -32
CN1C(=O)c2ccc(C(=O)NCc3ccc4c(c3)OCO4)cc2C1=O	D1 antag -34
Cc1cc(OCC(O)CN(CCO)CCO)ccc1Cl (stereo not given)	none
CC(C)Oc1ccc(C(=O)OC(C)C(=O)NC2CCCCC2C)cc1 (stereo not given)	D1 antag -48
Cc1ccccc1NC(=O)c1cccc(N2C(=O)C3CCCCC3C2=O)c1 (stereo not given)	D1 antag -30
O=C(COc1ccccc1)Nc1ccc(C(=O)OCc2cc(=O)n3nc(C4CC4)sc3n2)cc1	none
COC(=O)c1ccc(C(=O)OC)c(NC(=O)c2ccc(-c3ccccc3)s2)c1	none
Clc1ccc(CSc2nc3ncccc3[nH]2)cc1	none
Cc1ccc(-c2c(C(=O)N/N=C/c3cccs3)nnn2-c2nonc2N)cc1	D1 agonist 76
COc1ccc(-n2c(=O)c(NC(=O)c3ccccc3)c3n(c2=S)CCCCC3)cc1	D1 antag -31
CC(C)c1nc(C(=O)N2CCCC(N3CCN(c4cccc(Cl)c4)CC3)C2)cs1 (stereo not given)	none
O=S(=O)(c1ccccc1)N1CCCN(S(=O)(=O)c2ccccc2)CC1	D1 antag -45.4
CCCc1nnc(NC(=O)c2cc3ccccc3o2)s1	D1 antag -53
CS(=O)(=O)N(CCCC(=O)N1CCCCCC1)c1cccc(Cl)c1	D1 antag -38
COCCN(C(=O)c1sc2ccccc2c1Cl)c1c(N)n(CC(C)C)c(=O)[nH]c1=O	none
Cc1ccc(C)c(OCCC(=O)OCC(=O)Nc2ccc(C)c(S(=O)(=O)N3CCCCC3)c2)c1	D1 antag -32
CCOC(=O)N1CCN(C(=S)NC2CCCC2)CC1	TRHR enhancer 33
COC(=O)C1=C(C)OC(N)=C(C#N)C1c1ccccc1F (stereo not given)	none
COc1cc(OC)c2c(C)c(CC(=O)N3CCCCC3)c(=O)oc2c1	TRHR enhancer 35
CC(=O)NC12CC3CC(C1)CC(C(=O)N1CCN(S(=O)(=O)c4cccc(C(F)(F)F)c4)CC1)(C3)C2	D1 agonist 38.2
Cc1n[nH]c(C)c1CCc1nc2c3ccccc3nc(SCC(=O)Nc3ccc(F)cc3)n2n1	none
Cc1cc2ccc3ccccc3c2cc1CN(C)C	D1 antag -42.5
O=C(CNS(=O)(=O)c1cccs1)NCCc1ccc(Cl)cc1	none
O=C(Nc1ccccc1)N(CCCN1CCOCC1)Cc1ccccc1F	none
CCC(C)NCCCOc1ccc([N+](=O)[O-])cc1 (stereo not given)	none
